Source: PubChem BioAssay
KDM5B inh – KDM5B demethylase inhibition; Q9UGL1; KDM5B demethylase, FDH-coupled NADH fluorescence (FDH is formaldehyde dehydrogenase); Potency, µM (doses to about 57.7 µM), hits mostly inhibitors; actives 2.6% (n = 220,000); AID 1347165; active means well fitted inhibition curve with a large enough effect; further: 0% is about no effect; nearly all actives have a fitted effect of over 70% in size
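KDM5BΔAP (200 nM final) in 50 mM HEPES pH 7.5, 0.01% Tween-20 was preincubated 10 min at RT with compound over a concentration range. Substrate mix (H3K4me3 12.5 µM, α-KG 25 µM, Fe²⁺, ascorbate, NAD⁺, FDH) was added, and NADH fluorescence change over 30 min gave dose-response curves.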
An asterisk follows results filed as active; i = inactive. Many of the other results were omitted from the sample, so hits are more common in it than they were. Potency means the concentration at half of the fitted maximal effect.

SMILES	KDM5B inh
CC(C)N1CCC(CNC(=O)Nc2ccccc2F)C1 (stereo not given)	i
O=C(NCc1ccc(F)cc1)c1nc(-c2cc(Cl)cc(Cl)c2)c2ccccn12	i
COc1ccc(-c2ccc3c(n2)c(=O)ncn3Cc2ccccc2)cc1OC	i
COCCN1CCC(N2CCN(S(=O)(=O)c3ccc(C)c(C)c3)CC2)C1=O (stereo not given)	i
Cc1cccc(-c2nc3cnccn3c2NCCC(=O)NCc2ccc(F)c(Cl)c2)c1	28.2µM*
Cn1nccc1CN1CCC2(CC1)COc1ccccc1NC2=O	i
NCC1Cn2cccc2CN1Cc1ccccc1 (stereo not given)	15.8µM*
COCc1ccc2c(c1)c(OC(C)(C)C(=O)N1CC(O)C1)nn2Cc1cccnc1	i
CCOc1ccccc1C(=O)N1CCC(Cc2nc(-c3ccc(OC)cc3)no2)CC1	i
COc1ccc(C2NC(=O)N(CC(=O)N3CCCCCC3)C3=C2C(=O)OC3)cc1 (stereo not given)	i
CCC1CCCCN1CCNC(=O)c1cc2c(s1)CN(C1CCCC1)C2 (stereo not given)	14.1µM*
O=C(CCc1nc2ccccc2s1)NCCc1cccc(F)c1	i
COc1ccc(CN2C[C@@H](CO)[C@H](C3CCN(C(C)=O)CC3)C2)cc1OC	i
C#CCNC(=O)COC(=O)c1cccnc1Nc1cccc(C(F)(F)F)c1	i
Fc1ccc(-c2nnc3ccc(NCCc4ccccn4)nn23)nc1	39.8µM*
CC(C)CNC(=O)Cc1c[nH]c2ncc(-c3cnn(C)c3)cc12	39.8µM*
O=C(NC1CC1)c1ccn2nccc2c1	i
COc1ccc(OCc2nc(C)c(CCO)c(=O)n2CC(=O)Nc2ccc(C)c(C)c2)cc1	i
O=C(c1ccc(Cl)nc1)N1CCC(c2nn(-c3ccc(Cl)cc3)c(=O)[nH]2)CC1	i
COCc1nc(-c2ccc3c(c2)OCCCO3)cs1	i
COc1ccc(CCNC(=O)c2cnc3ccc(C)cn3c2=O)cc1OC	i
COc1ccc2c(C)c(C(=O)NCc3nc(-c4ncccn4)no3)oc2c1	i
CS(=O)(=O)N1CCc2ccc(C(=O)Nc3ccc(F)cc3)cc21	i
COCc1nn2c(c1-c1ccccc1)NC(=O)CC2C(=O)Nc1ccc(F)c(F)c1 (stereo not given)	i
O=C(Cc1ccc(F)cc1)NC1CCN(c2cc(-c3ccc(F)cc3)[nH]n2)CC1	i
SMILES	KDM5B inh
O=C1NC2(CCN(Cc3ccccc3)C2)COc2ccccc21 (stereo not given)	39.8µM*
O=C(O)C1(Cc2nc3ccccc3s2)CCCC1	i
O=C(Nc1ccc(Cl)cc1)c1nc2c(o1)CCN(Cc1ccccc1)CC2	31.6µM*
O=C(Cn1ncc2ccccc2c1=O)Nc1ccc(F)c(F)c1	i
Cc1noc(-c2nc(-c3ccccc3C)no2)n1	i
Cc1cn2nc(C(=O)Nc3ccc(OC(F)(F)F)cc3)cc2c(N2CCSCC2)n1	25.1µM*
O=C(OCC(=O)N1CCCC1=O)c1csc(NCc2ccccc2)n1	i
Cc1nc(CC(=O)N2CCCC(c3ccc(C(=O)O)cc3)C2)cs1 (stereo not given)	i
Nc1nc(COC(=O)c2ccc(O)cc2)nc2ccccc12	i
O=C(c1ccc(F)cc1)N1CCN(c2ccc([N+](=O)[O-])cc2-n2cccc2)CC1	i
Cc1cc2nccc(-c3ccc(F)cc3)n2n1	i
C[S+](=O)([O-])c1ccc(-c2nc(C(=O)NCc3ccc(F)cc3)n3ccccc23)cc1	89.1µM*
COc1ccc2[nH]cc(CCNC(=O)C3CC(=O)N(c4n[nH]c5cccc(F)c45)C3)c2c1 (stereo not given)	22.4µM*
O=C(CSc1nc(=O)n(Cc2cccnc2)c2c1CCC2)N1CCCCC1	i
Cc1cn(CCC(=O)Nc2ccccc2N2CCOCC2)c2ccccc12	i
CCOc1ccccc1NC(=O)COC(=O)c1nn(C)c(=O)c2ccccc12	i
COC(=O)c1ccc(CNC(=O)c2nccnc2N)cc1	i
COC(=O)c1cccc(S(=O)(=O)NCc2ccc(N3CCCC3)nc2)c1	i
COc1ccccc1CC(=O)N1CCCc2ncc(C(=O)N(C)Cc3ccccc3)cc21	i
Cc1ccc(-n2cc(C(=O)N3CCc4ccccc4C3)nn2)cc1	i
COc1ccc(/C=C(\C#N)C(=O)Nc2ccccc2C(=O)O)c(OC)c1	i
COC(=O)[C@@H]1CCCN1c1ccc(-c2nc(-c3ccccc3F)no2)cn1	25.1µM*
Cc1nnc2n1CCC(N(C)C(=O)c1ccc3[nH]ccc3c1)CC2 (stereo not given)	i
O=C(CCOc1cccc(F)c1)N1CCC(c2nnc3n2CCC3)CC1	i
CC(NC(=O)c1[nH]c2ccccc2c1Cl)c1cccc(F)c1 (stereo not given)	i
